Bim-Mcl-1: inhibitors of Bim-Mcl-1 interaction, human | 190,000 compounds, 0.1% hits | AID 1009 | Q07820 | inhibition, % at 10 µM | Bead-based flow cytometry, Bim peptide-Mcl-1 binding; in the data active = inhibition above about 40%
Target sequence (Q07820 whole entry, looked up): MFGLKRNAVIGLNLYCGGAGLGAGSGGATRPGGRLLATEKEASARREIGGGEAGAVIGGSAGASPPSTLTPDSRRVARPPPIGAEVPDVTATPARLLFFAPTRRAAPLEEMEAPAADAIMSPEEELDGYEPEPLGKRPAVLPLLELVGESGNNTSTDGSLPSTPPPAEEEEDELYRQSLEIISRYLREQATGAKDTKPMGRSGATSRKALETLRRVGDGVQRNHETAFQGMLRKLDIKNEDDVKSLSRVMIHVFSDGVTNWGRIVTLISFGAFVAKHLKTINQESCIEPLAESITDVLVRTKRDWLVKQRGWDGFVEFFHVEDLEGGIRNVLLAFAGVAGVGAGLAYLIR
14-3-3 Bad inh: disrupts binding of bovine 14-3-3 zeta to phospho-Bad peptide. TR-FRET 14-3-3zeta/Dy647-pBad peptide displacement, 1 h. AID 781. P63103. inhibition, % at 21.7 µM. 220,000 compounds, 0.71% hits;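 active = inhibition above about 70%, limit read from the data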
Target sequence (P63103 whole entry, looked up): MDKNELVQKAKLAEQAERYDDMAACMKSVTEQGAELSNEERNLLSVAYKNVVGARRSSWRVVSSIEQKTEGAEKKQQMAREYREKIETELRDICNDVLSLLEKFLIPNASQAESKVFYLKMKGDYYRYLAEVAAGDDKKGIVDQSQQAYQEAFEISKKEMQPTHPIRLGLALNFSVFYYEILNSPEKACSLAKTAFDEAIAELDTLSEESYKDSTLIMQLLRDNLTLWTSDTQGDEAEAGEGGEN
Mcl1 Bid PPI: Mcl-1/Bid interaction inhibition | TR-FRET Mcl-1/Bid-Dy647 peptide binding, 1536-well | AID 1021 | inhibition, % at 21.7 µM | 220,000 compounds, 0.97% hits | Q07820;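 active = compounds that cut the binding signal by more than half at the single screening dose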;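 note: His-tagged Mcl-1 with europium anti-His antibody binding Bid BH3 peptide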
Mcl1-Noxa inh: Mcl-1/Noxa interaction inhibition. Q07820. TR-FRET Mcl-1/Noxa peptide binding, 2 h. inhibition, % at 21.7 µM. 220,000 compounds, 1.5% hits. AID 1022;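 active = compounds that cut the protein-peptide binding signal by more than 50% relative to plate controls in a single-dose test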;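 note: His-tagged Mcl-1 with rhodamine Noxa BH3 peptide and terbium anti-His antibody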
p47phox inh: p47phox (human) inhibition | P14598 | p47phox/p22phox peptide binding, fluorescence polarization, 2 h | inhibition, % at 24.7 µM | 220,000 compounds, 0.53% hits | AID 1274;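 active = inhibition above about 30%, limit read from the data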
Each line names hits and unclear results; the compound was inactive in the other large screens; [ ] = remark or other dose. Shown are actives, neighbours in structure and some others; about 3.1% of the full set was active somewhere.

NC(=O)CC[C@@H]1NC(=O)[C@H](CO)NC(=O)c2cc([N+](=O)[O-])cc(I)c2NCCC[C@@H](C(N)=O)NC(=O)[C@H](Cc2ccc(O)cc2)NC1=O	Mcl1-Noxa inh 61.6
O=C(NCc1ccccc1)c1ccc(CS(=O)(=O)Cc2ccccc2F)o1	none
Cc1cccc(CN2C(=O)CCSc3ccc(Cl)cc32)c1	none
CCOc1ccc(NC(=S)NNc2ccnc3cc(Cl)ccc23)cc1	none
S=C(NNc1ccnc2cc(Cl)ccc12)Nc1ccc(Cl)cc1Cl	14-3-3 Bad inh 92, Mcl1 Bid PPI 62, Mcl1-Noxa inh 85 (no result: Bim-Mcl-1)
O=C1c2ccc3c4c(ccc(c24)C(=O)N1CCCCO)C(=O)N(CCCCO)C3=O	14-3-3 Bad inh 95.7, p47phox inh 61.8
O=C(C1=C(O)C(=O)N(c2ncccn2)C1c1cccc(Cl)c1)c1ccco1 (stereo not drawn)	Mcl1-Noxa inh 63
C=CCn1c(O)c(C2=c3ccccc3=NC2=O)s/c1=N/c1nccs1	Mcl1 Bid PPI 55.7
CCCN1CN(c2ccccc2)C(=S)N(c2ccccc2)C1	none (no result: Bim-Mcl-1)
COC(=O)c1ccccc1NC(=O)c1cc(-c2ccc(O)cc2)on1	Mcl1-Noxa inh 68
Cc1cccc(N2CCN(C(=S)c3ccccc3)CC2)c1	none
O=C(NCc1ccco1)c1sc(=S)n2c1[nH]c(=O)c1ccccc12	Mcl1-Noxa inh 73
Cc1ccc(-c2nn(-c3ccccc3)cc2/C=C2\SC(=S)N(CC(=O)O)C2=O)cc1	Mcl1-Noxa inh 88 (no result: Bim-Mcl-1)
COCCn1nnnc1C(C(C)C)N1CCC(Cc2ccccc2)CC1 (stereo not drawn)	14-3-3 Bad inh 84
O=C(Nc1ccccc1Cl)c1cnccn1	Mcl1-Noxa inh 83
Cc1ccc(S(=O)(=O)N2CCN(Cc3ccccc3C(F)(F)F)CC2)cc1	14-3-3 Bad inh 82
COc1ccc(N2CCC(CNC(=S)Nc3cccc(OC)c3)C2)cc1 (stereo not drawn)	Mcl1-Noxa inh 75
CCCCNC(=O)COC(=O)c1cc(Br)ccc1Cl	none
CC(C)OCCCNc1ncc2c(n1)CC(c1ccccc1)CC2=O (stereo not drawn)	Mcl1-Noxa inh 60
O=C(CC1Sc2ccccc2NC1=O)NCc1ccccc1 (stereo not drawn)	none (no result: Bim-Mcl-1)
CCN(CC)CCCN1C=C2C(=O)C(C)(OC(=O)C3CCCC3)C(=O)C=C2C=C1c1ccsc1 (stereo not drawn)	none (no result: Bim-Mcl-1)
COc1ccc(CCNc2nc(C)nc3c2oc2ccccc23)cc1OC	14-3-3 Bad inh 75
CC1CCN(CC(=O)NCCc2ccc(F)cc2)CC1	none
COc1cc(SC)ccc1C(=O)NCc1ccc(C)cc1	none
CCOC(=O)c1sc(/N=C/c2ccc(O)cc2O)cc1C	Mcl1-Noxa inh 57
NS(=O)(=O)c1ccc(NNC(=O)c2sccc2Cl)cc1	none (no result: Bim-Mcl-1)
Cn1c(=O)c2c(nc(NCc3ccc4c(c3)OCO4)n2Cc2ccccc2Cl)n(C)c1=O	none
COc1cc(OC)cc(-c2cc3nc(C)c(CCC(=O)NC(C)CCc4ccco4)c(C)n3n2)c1 (stereo not drawn)	none (no result: 14-3-3 Bad inh, Mcl1 Bid PPI, Mcl1-Noxa inh, p47phox inh)
CC(C)n1c(O)c(/C=C2\C=NN=C2c2ccccc2)sc1=S	Mcl1-Noxa inh 66 (no result: Bim-Mcl-1)
CC(C)(C)OC(=O)N[C@@H](Cc1ccccc1)[C@H](O)c1ccco1	none (no result: Bim-Mcl-1)
O=C(C1=C(O)C(=O)N(c2ncccn2)C1c1ccc(Cl)c(Cl)c1)c1ccco1 (stereo not drawn)	none
CCn1c(C)cc(/C=C2/NC(=O)N(CC(=O)Nc3cccc(C)c3)C2=O)c1C	Mcl1 Bid PPI 85, Mcl1-Noxa inh 54, p47phox inh 59
O=C(O)CCN1C(=O)/C(=C/c2cn(-c3ccccc3)nc2-c2cccs2)SC1=S	14-3-3 Bad inh 76, Mcl1 Bid PPI 84, Mcl1-Noxa inh 88
O=c1cnc2cc([N+](=O)[O-])ccc2[nH]1	none
O=C1ON=C(c2ccccc2)/C1=C/c1ccc(OS(=O)(=O)c2ccccc2)cc1	Mcl1-Noxa inh 72
Cc1ccc(CN2C(=O)N/C(=C/c3ccc(-c4ccc(C(=O)O)cc4)o3)C2=O)cc1	Mcl1-Noxa inh 66 (no result: Bim-Mcl-1)
COc1ccc(-c2nc3ccccc3c(=O)n2CCOc2cccc(C)c2C)cc1	Mcl1 Bid PPI 95
Cc1cccc(-c2ncc(CN3CCN(CCC(C)C)C(CCO)C3)cn2)c1 (stereo not drawn)	none
COC(=O)c1ccc(C(=O)OC)c(NC(=O)COC(=O)C2CC2C)c1 (stereo not drawn)	none
Cc1cccc(NC(=O)CC2NCCNC2=O)c1 (stereo not drawn)	none
COc1ccc(OCCNC(=O)c2ccccc2OCC(=O)Nc2ccc(NC(C)=O)cc2)cc1	none
CCOC(=O)N1CCN(C(=O)COc2ccc3c(c2)C(=O)CC2(CCN(C(C)=O)CC2)O3)CC1	14-3-3 Bad inh 95
S=c1[nH]nc(-c2ccc3ccccc3n2)n1-c1ccc2ncccc2c1	Mcl1-Noxa inh 70
COc1cc(/C=C2\SC(c3ccc(C)cc3)=NC2=O)ccc1O	none
CN1c2ccsc2C(O)=C(C(=S)Nc2ccc(F)c(Cl)c2)S1(=O)=O	Mcl1 Bid PPI 54
CCOC(=O)CNC1CC(=O)N(c2cccc(Cl)c2)C1=O (stereo not drawn)	none
CC1CCCN(C(=O)CSc2nnc(-c3ccc(S(=O)(=O)N4CCOCC4)cc3)n2C)C1 (stereo not drawn)	14-3-3 Bad inh 85[fluorescence artefact?]
CN(C)CC(C)(C)CNC(=O)C1CCN(Cc2ccccc2O)CC1	Mcl1 Bid PPI 58
Cc1ccc(CNC(=O)c2ccc3c(=O)n(CC4CCCO4)c(=S)[nH]c3c2)cc1 (stereo not drawn)	none
CC(C)Cn1cc(Cl)c(=O)n(CC(C)C)c1=O	none
CC(=O)Nc1cccc(N(C)C)c1	none
COc1ccc(C2=C/C(=C\c3ccc(OC(C)=O)cc3)C(=O)O2)cc1	none
CCOc1ccc(/C=N/NC(=O)c2nnn(-c3nonc3N)c2COc2ccc(F)cc2)cc1	none (no result: Bim-Mcl-1)
COc1ccc(CCNc2ncnc3c2oc2ccccc23)cc1OC	14-3-3 Bad inh 85
CCCOc1ccc(C(=O)NCC(c2ccco2)N(C)C)cc1OC (stereo not drawn)	Mcl1 Bid PPI 95
CCOc1cc(S(=O)(=O)Nc2ccccc2CC)ccc1Cl	Mcl1-Noxa inh 56
O=C(/C=C/c1ccco1)Nc1nnc(-c2ccco2)s1	none
COCCCN1CC23C=CC(O2)C(C(=O)O)C3C1=O (stereo not drawn)	none
Cc1ccc(-c2ccc(=O)n(CC(=O)N3CCN(c4cccc(C)c4)C(C)C3)n2)cc1 (stereo not drawn)	none
CC1=NOC(=O)/C1=C/c1ccc(-c2ccc(Cl)cc2)o1	Mcl1 Bid PPI 67, Mcl1-Noxa inh 67, p47phox inh 116
Cc1ccc(/C=N/NC(=O)CN2CCN(Cc3ccccc3Cl)CC2)o1	none (no result: Bim-Mcl-1)
Cc1c(C(=O)NCc2ccccn2)oc2ccc(S(=O)(=O)N3CCOCC3)cc12	p47phox inh 50
COc1ccc(/C=N/NC(=O)c2cc(-c3ccc4c(c3)OCO4)n[nH]2)cc1OC	none
COC(=O)C1(C)Cc2cc(OC(C)=O)c(OC(C)=O)cc2N1 (stereo not drawn)	none (no result: Bim-Mcl-1)
Cc1ccc2c(c1C)NC(C(=O)O)C1CC=CC21 (stereo not drawn)	Mcl1 Bid PPI 96, Mcl1-Noxa inh 99

Bioassay records deposited in PubChem BioAssay by several laboratories.
